Screening results as filed in PubChem.
Only some compounds are listed: those with a hit (about 21% of all), similar ones and a draw of the others.
Shiga inhibitor: inhibitors of Shiga toxin in Vero cells. Vero cells, Shiga toxin protein synthesis inhibition reporter. inhibition, % at 38.7 µM. hit rate 9.2% among 290,000. AID 2315; in the data active = inhibition mostly above about 28%, no sharp cut-off; inactive = mostly below about 43%; note: 0% is about no effect
NS1 inh: blocks influenza NS1 protein function; hit rate 0.4% among 270,000; Potency, µM (top dose mostly 46.1 µM), inactives show at the highest dose activity, positive = more growth; AID 2326; calls by dose curve; note: potency is the fitted concentration of half-maximal effect; actives are rising curves; nearly all actives have a fitted effect of over 50% in size
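A cell-based growth assay was used: compounds that relieve NS1-induced slow growth of budding yeast raise OD600. Assay medium was yeast nitrogen base with ammonium sulphate and -URA supplement, pH 6.0, with 2% galactose.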
SARS PLpro yeast: inhibitors of SARS-CoV papain-like protease in yeast | hit rate 0.19% among 330,000 | S. cerevisiae expressing SARS-CoV PLpro, growth rescue | Potency, µM (titrated, usually from 32.9 µM), for inactives: top-dose activity, positive = growth rescue, most hits filed as activators; calls by dose curve; note: potency is the fitted concentration of half-maximal effect; 0% is about no effect; nearly all actives have a fitted effect of over 55% in size
Pf growth 48h: inhibits P. falciparum growth in the first generation, 48 h | P. falciparum luciferase growth in erythrocytes, 48 h | Potency, µM (titrated, usually from 28.7 µM), for inactives: top-dose activity change, negative = inhibition, most hits filed as inhibitors | hit rate 5.9% among 310,000 | AID 504832; note: potency is the fitted concentration of half-maximal effect; % is set by controls: 0 for no effect and ±100 for the full control effect
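Parasite viability was followed by luminescence of a genomically integrated firefly luciferase. Cultures held 0.1% parasitemia at 2% hematocrit (final), incubated under 5% CO2 at 37 C.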
Pf growth 96h: inhibits malaria parasite growth, 96 h; P. falciparum luciferase reporter growth, 96 h; Potency, µM (doses to about 28.7 µM), for the others: at the top dose activity change, negative = inhibition, actives largely listed as inhibitors; hit rate 6.9% among 320,000; AID 504834; note: potency is the fitted concentration of half-maximal effect; % is set by controls: 0 for no effect and ±100 for the full control effect
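Infected RBCs, 2% Hct / 0.05% parasitemia final; luciferase-reporter P. falciparum; cpd 96 h, 37 C, 5% CO2; luciferase detection reagent; luminescence.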
Cycloheximide cs: affects cycloheximide protein synthesis inhibition readout, counter-screen; cell reporter, cycloheximide protein synthesis inhibition counterscreen; max response, %; hit rate 12% among 300,000; in the data active = max response mostly above about 13%, no sharp cut-off; inactive = mostly below about 14%; note: read at 38.3 µM for the half of the compounds with a filed dose; 0% is about no effect
* marks the source's active call; other numbers are inactive results; i = inactive; u = inconclusive; x = no result given. Unless noted, calls come from the whole dose curve; as a rule, active = well fitted inhibition curve with a large enough effect; inconclusive = small, poorly fitted or top-dose-only effect, or another doubt; inactive = no such curve, though single readings can be large or run the other way.

SMILES	Shiga inhibitor	NS1 inh	SARS PLpro yeast	Pf growth 48h	Pf growth 96h	Cycloheximide cs
Cc1ccc(Cn2ncc3c(N4CCN(Cc5ccc(Cl)cc5)CC4)ncnc32)cc1	24	7%	-1%	u	-14%	13
CCC1(c2ccc(Cl)cc2)NC(=S)N(c2ccccc2)N1 (configuration not stated)	37	9%	-8%	46%	11%	14*
CCOc1ccc(CNC(=O)c2ccco2)cc1	40	x	-3%	46%	31%	20*
Cc1cccc(/C=C2/S/C(=N/N=C3\CC4CCC3(C)C4(C)C)NC2=O)c1 (configuration not stated)	-4	16%	-22%	u	8.3µM*	-2
CCOC(=O)N1CCN(C(=O)CCS(=O)(=O)c2ccc3c(c2)CCN3C(=O)CC)CC1	-6	5%	-3%	-16%	-23%	4
COC(=O)c1ccc(/C=C(\C#N)c2ccccn2)cc1	133*	-5%	-6%	412%	234%	39*
O=C(O)C1=C[C@H](c2coc3ccccc3c2=O)C[C@H](OCc2ccc(CO)cc2)O1	-10	-1%	0%	0%	0%	1
COC(=O)c1cn(NC(=O)c2ccccc2[N+](=O)[O-])c(=O)c2ccccc12	-2	x	0%	-15%	-26%	-4
COc1cccc(-c2csc(NC(C)=O)n2)c1	87*	-9%	-4%	44%	16%	47*
CCn1cnc2c(Nc3cccc(Cl)c3)nc(C#N)nc21	x	x	1%	u	u	x
O=C(C1CC(c2ccccc2O)=NO1)N1CCCC1 (configuration not stated)	78*	5%	-1%	56%	24%	38*
CC(=O)Nc1ccc(S(=O)(=O)N2CCN(c3cc(C(F)(F)F)ccn3)CC2)cc1	13	2%	0%	19%	u	-2
CCCCN(C(=O)C1CCCC1)c1c(N)n(Cc2ccccc2)c(=O)[nH]c1=O	x	x	11%	x	x	x
O=C(COC(=O)COc1cccc(C(F)(F)F)c1)Nc1ccc(N2CCOCC2)cc1	x	x	-2%	27%	29%	x
O=C(CCc1ccccc1)NC(=S)Nc1cccc(C(=O)O)c1	103*	u	5%	144%	0%	58*
CC(=O)Nc1ccc(NC(=O)c2ccc(CSc3ccccc3)o2)cc1	13	x	1%	u	32%	4
COC(=O)/C=C1/N/C(=N\c2nc(C)cc(C)n2)N(c2ccc(Cl)cc2)C1=O	-6	14%	-2%	-19%	62%	-3
N#CCCN1CCN(C(CNS(=O)(=O)c2ccc(Cl)cc2)c2ccccc2)CC1 (configuration not stated)	17	-13%	-2%	-18%	5.2µM*	-3
Cc1nn(C)cc1C(C)NC(=O)c1cc(COc2c(F)cccc2F)on1 (configuration not stated)	-7	1%	1%	31%	i	7
CCOC(=O)N1CCN(C(=O)CNC(=O)c2ccc(Br)cc2)CC1	-23	12%	7%	15%	u	9
O=C(CCC1CCCN(C(=O)CCN2CCCCC2=O)C1)NCc1ccccc1F (configuration not stated)	-11	-2%	1%	29%	21%	14*
COc1ccc(NC(=O)c2ccc(S(=O)(=O)N3CC(C)CC(C)C3)cc2)cc1S(N)(=O)=O (configuration not stated)	x	x	0%	-25%	-28%	x
CC(=O)Nc1ccc(S(=O)(=O)Nc2cccc(-c3cn4c(n3)SCC4)c2)cc1	-4	x	4%	u	u	-3
C[C@H](NC(=O)C1CC(=O)N(c2ccc3c(c2)OCCO3)C1)C(=O)NCc1ccco1 (some centres not stated)	1	2%	-1%	23%	31%	3
Oc1ccccc1Cc1c(O)ccc2ccccc12	x	x	-1%	16%	-12%	x
SMILES	Shiga inhibitor	NS1 inh	SARS PLpro yeast	Pf growth 48h	Pf growth 96h	Cycloheximide cs
O=c1cnnc(N/N=C/C2CC=CCC2)[nH]1 (configuration not stated)	-14	x	-2%	32%	-23%	-4
CCCCC(CC)C(=O)Nc1cc(C(=O)NCCC)ccc1N1CCC2(CC1)CC(c1cccc(Br)c1)=NO2 (configuration not stated)	x	x	-2%	3.7µM*	2.6µM*	x
Oc1[nH]c2ccc(Br)cc2c1N=NC(=S)N1CCOCC1	-8	-37%	-1%	0.83µM*	0.41µM*	1
O=C(c1ccc(OC2CCN(Cc3ccccn3)CC2)cc1)N1CCC[C@H]1CO	32	3%	4%	-1%	3.7µM*	-2
O=C(c1cc(-c2ccc(Br)cc2)nc2ccccc12)N1CCN(c2ccccc2O)CC1	x	x	3%	5.9µM*	5.9µM*	x
COc1ccccc1NC(=O)c1ccc2c(O)c(S(=O)(=O)c3ccccc3)c(=O)[nH]c2c1	-5	12%	-4%	26%	12µM*	-1
O=C(CNS(=O)(=O)c1cccc(Cl)c1)Nc1ccc(-c2nc3ccccc3s2)cc1	43*	6%	1%	24%	-1%	34*
Cc1ccc(S(=O)(=O)N[C@H](C(=O)N2CCC(C(=O)N3CCC[C@H]3C(=O)O)CC2)C(C)C)cc1	4	u	-9%	23%	28%	2
CCN(CC)c1ccc(/C=N/NC(=S)NC)c(O)c1	77*	x	29%	u	-22%	30*
O=C(CCC(=O)N1CCN(c2ccc(O)cc2)CC1)c1ccc(Br)cc1	-5	0%	0%	25%	9.3µM*	-1
COc1ccc(S(=O)(=O)N(C)C)cc1NC(=O)c1ccc2c(c1)NC(=O)C(C)S2 (configuration not stated)	x	x	-5%	9.3µM*	5.2µM*	x
O=C(CC(=O)Nc1ccc(Cl)cc1)N/N=C\c1cccc(F)c1	-3	7%	2%	2%	10µM*	-6
S=C(NCc1cccnc1)c1ccccc1	-4	1%	-2%	-3%	51%	-3
Cn1c2ccccc2c(=O)c2c(=O)n(-c3ccc(F)cc3)c(-c3cccs3)nc21	23	-1%	-1%	u	5.2µM*	8
O=C(Nc1nc(-c2ccccc2)cs1)c1ccc(Br)o1	107*	-137%	-36%	1%	x	32*
COc1ccc(C2NN=C(c3ccc(C)cc3)S2)cc1 (configuration not stated)	106*	-3%	-1%	145%	22%	57*
CCOC(=O)c1cc(-c2ccccc2)sc1NC(=O)c1ccc(OC)cc1	-12	-3%	-1%	37%	u	-1
O=C(CN1C(=O)NC2(CCc3ccccc32)C1=O)Nc1ccccc1C(F)(F)F (configuration not stated)	x	x	-2%	-26%	u	x
